The source of these data is PubChem BioAssay.

Test [1] deals with TRPC4 beta (transient receptor potential cation channel C4), mouse. The test is described as follows: TRPC4 cation channel opening, retest – cell-based, Fluo4 calcium, HEK293 TRPC4beta/mu-opioid, duplicates, 10 µM, confirmation (AID 2426;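 active = fluorescence ratio normalized to control raised more than 50% in primary screen plus both repeat runs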;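 for activation: percent rise of integrated ratio over buffer wells lacking compound which define 0%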). The conditions noted are these: Fluo4 calcium fluorescence, at 10 µM; stronger effect = higher value.
For test [2], the system named is transient receptor potential cation channel C4 beta (TRPC4), mouse. The test is described as follows: TRPC4 cation channel opening, second retest – cell-based, second round, Fluo4, HEK293 TRPC4beta/mu-opioid, 1 µM, confirmation (AID 2461).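 For activation: 0% = wells without test compound as baseline of integrated fluorescence ratio.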 Conditions: Fluo4 calcium fluorescence, at 1 µM; stronger effect = higher value.
For test [3], the system named is TRPC4 (transient receptor potential cation channel C4 beta), mouse. The test is described as follows: potentiation of DAMGO EC20 TRPC4 response – cell-based, second round, Fluo-4, HEK293 TRPC4beta/mu-opioid, 1 µM, confirmation (AID 2554;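 active = primary screen hit whose fluorescence ratio, in both repeats, exceeds the weak agonist control mean by 3 SD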). Conditions: DAMGO EC20, Fluo-4 calcium flux, at 1 µM; stronger effect = higher value.
In test [4] the test system is TRPC4 beta (transient receptor potential cation channel C4), mouse. The test is described as follows: potentiation of DAMGO EC20 TRPC4 response – cell-based, Fluo-4, HEK293 TRPC4beta/mu-opioid, confirmation (AID 2555;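 active = primary screen hit whose calcium fluorescence ratio, in both repeats, exceeds the weak agonist control mean by 3 SD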). Conditions: DAMGO EC20, Fluo-4 calcium flux, at 10 µM; stronger effect = higher value. For orientation: A change in cytosolic calcium serves as a functional read-out for many receptors and channels.

The target of test [5] is Short transient receptor potential channel 4 (Mus musculus) (UniProt Q9QUQ5). The test is described as follows: blockers of DAMGO-evoked TRPC4 calcium flux – cell-based, Fluo4, HEK293 TRPC4beta/mu-opioid, confirmation (AID 2636;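 active = calcium signal cut by more than 3 SD below the full-agonist control yet still positive, in both repeats and the earlier primary screen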). The conditions noted are these: at 10 µM; stronger effect = higher value.
Test [6] shares this target. The test is described as follows: blockers of DAMGO-evoked TRPC4 calcium flux – cell-based, second round, Fluo4, HEK293 TRPC4beta/mu-opioid, 1 µM, confirmation (AID 2637;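 active = calcium signal ratio cut to more than 3 SD under the fully stimulated control mean yet still positive, in both repeats and the primary screen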). Conditions: at 1 µM; stronger effect = higher value.
For test [7] the target is unchanged. The test is described as follows: potentiation of DAMGO-evoked TRPC4 calcium signal – cell-based, HEK293 TRPC4/mu-opioid, Fluo-4 calcium, EC20 DAMGO, dose response (AID 434941;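 active = earlier screen potentiator hit that boosts the TRPC4 ion channel at some dose, with a dose response; inactive = no potentiation, no dose response, or not a prior hit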;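 note: calcium entry triggered by an EC20 dose of DAMGO at the co-expressed mu-opioid receptor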).
For test [8] the target is unchanged. The test is described as follows: block of DAMGO-driven TRPC4 calcium entry – cell-based, HEK293 TRPC4/mu-opioid, Fluo-4 calcium, dose response (AID 434942;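 active = primary screen inhibitor hit that blocks the TRPC4 channel at some tested dose, yielding a dose curve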).
For test [9], the target named is Short transient receptor potential channel 6 (Mus musculus) (UniProt Q61143). The test is described as follows: TRPC6 blockade by TRPC4 inhibitor hits – cell-based, HEK293, membrane potential dye, duplicate, selectivity assay for TRPC4 inhibitor project, confirmation (AID 434948;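 active = active in primary screen and both duplicates, each dropping signal beyond three positive-control SD with fluorescence still positive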). The conditions noted are these: HEK293 TRPC6, membrane potential dye fluorescence, at 10 µM, stimulated with maximal-effect acetylcholine; stronger effect = higher value.

The target is the same in test [10]. The test is described as follows: TRPC6 opening by TRPC4 activator hits – cell-based, HEK293, membrane potential dye, duplicate, selectivity assay for TRPC4 activator project, confirmation (AID 434950;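 active = membrane potential signal rise above negative control mean plus 3 SD in both duplicates, also active in the earlier TRPC4 screen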;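 for activation: 0% = buffer only wells and 100% = acetylcholine maximal-effect wells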). The conditions noted are these: HEK293 TRPC6, membrane potential fluorescence, at 10 µM; activation: stronger effect = higher value; outcome: activation.
Test [11] has the same target. The test is described as follows: positive modulators of mouse TRPC6 channel – HEK293 cells, membrane potential dye, duplicate, selectivity assay for TRPC4 potentiator project, confirmation (AID 434952;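 active = compound raising the membrane signal above positive-control mean plus 3 SD in both repeats, and a primary screen hit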). Conditions: HEK293 TRPC6, membrane potential dye fluorescence, at 10 µM, maximal acetylcholine added after compound; stronger effect = higher value.
Test [12] addresses Short transient receptor potential channel 4 (Mus musculus) (UniProt Q9QUQ5). The test is described as follows: calcium flux activators in TRPC4/5HT1a cells, counter-screen for TRPC4 activator project, cell-based, second counter screen, HEK293 TRPC4/5HT1a, Fluo-4 (AID 434977;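 active = calcium signal rise above buffer-control mean plus 5 SD in both duplicates, and also a hit in the primary screen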;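 for activation: plate controls were assay buffer for no effect and maximal serotonin response for full effect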). Conditions: Fluo-4 calcium flux, at 10 µM; stronger effect = higher value.
Test [13] is described as follows: serotonin-gated TRPC4 signal block – cell-based, second counter screen, HEK293 TRPC4/5HT1a, Fluo-4, counter-screen for TRPC4 inhibitor project, confirmation (AID 434978;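 active = primary screen active whose calcium signal fell more than 3 SD beyond the full-serotonin control mean in both duplicate plates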;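 note: serotonin given first at submaximal then at maximal dose after compound preincubation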). The conditions noted are these: Fluo-4 calcium flux, at 10 µM, serotonin added to trigger calcium flux; stronger effect = higher value. For orientation: A counterscreen serves to expose hits that act by an unwanted route or on another target.

Test [14] concerns TRPC4 (mouse), co-expressed with 5HT1a in HEK293. The test is described as follows: enhancement of serotonin-evoked TRPC4 response – cell-based, second counter screen, HEK293 TRPC4/5HT1a, Fluo-4, counter-screen for TRPC4 potentiator project, confirmation (AID 434979;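 active = signal rise over 3 SD above mean of control wells given weak agonist, in both repeats and first screen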). The conditions noted are these: Fluo-4 calcium flux, at 10 µM, serotonin added at its EC20 dose; stronger effect = higher value.

Test [15] in a line: nonspecific calcium rise without TRPC4 – cell-based, HEK293 mu-opioid receptor line, counter-screen for TRPC4 activator project, confirmation (AID 449723;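 active = hit in primary screen, with calcium signal over 5 SD above buffer well mean in both duplicates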;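 note: counter screen cells carry the mu-opioid receptor alone and lack TRPC4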). Conditions: HEK293 mu-opioid cells, Fluo-4 calcium fluorescence, at 10 µM; stronger effect = higher value.
A short description of test [16]: nonspecific potentiation of DAMGO calcium response – cell-based, HEK293 mu-opioid receptor line, counter-screen for TRPC4 allosteric potentiator project, confirmation (AID 449724;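 active = calcium signal rise more than 3 SD above the low-dose agonist control mean, in both duplicate plates and the primary screen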;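 note: HEK293 cells carrying mu-opioid receptor only with no TRPC4 channel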). The conditions noted are these: HEK293 mu-opioid receptor cells, Fluo-4 calcium flux, at 10 µM, compound added before EC20 DAMGO stimulus; stronger effect = higher value.

For part of these data: Measured potencies and affinities stand elsewhere. Calls of active or inactive are those of the source.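 Rule for the calls, unless noted: active = primary screen active and over 50% activation in each of two duplicate runs; inactive = the rest.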

Sequence of Short transient receptor potential channel 4 (Mus musculus) (Q9QUQ5 whole entry, looked up): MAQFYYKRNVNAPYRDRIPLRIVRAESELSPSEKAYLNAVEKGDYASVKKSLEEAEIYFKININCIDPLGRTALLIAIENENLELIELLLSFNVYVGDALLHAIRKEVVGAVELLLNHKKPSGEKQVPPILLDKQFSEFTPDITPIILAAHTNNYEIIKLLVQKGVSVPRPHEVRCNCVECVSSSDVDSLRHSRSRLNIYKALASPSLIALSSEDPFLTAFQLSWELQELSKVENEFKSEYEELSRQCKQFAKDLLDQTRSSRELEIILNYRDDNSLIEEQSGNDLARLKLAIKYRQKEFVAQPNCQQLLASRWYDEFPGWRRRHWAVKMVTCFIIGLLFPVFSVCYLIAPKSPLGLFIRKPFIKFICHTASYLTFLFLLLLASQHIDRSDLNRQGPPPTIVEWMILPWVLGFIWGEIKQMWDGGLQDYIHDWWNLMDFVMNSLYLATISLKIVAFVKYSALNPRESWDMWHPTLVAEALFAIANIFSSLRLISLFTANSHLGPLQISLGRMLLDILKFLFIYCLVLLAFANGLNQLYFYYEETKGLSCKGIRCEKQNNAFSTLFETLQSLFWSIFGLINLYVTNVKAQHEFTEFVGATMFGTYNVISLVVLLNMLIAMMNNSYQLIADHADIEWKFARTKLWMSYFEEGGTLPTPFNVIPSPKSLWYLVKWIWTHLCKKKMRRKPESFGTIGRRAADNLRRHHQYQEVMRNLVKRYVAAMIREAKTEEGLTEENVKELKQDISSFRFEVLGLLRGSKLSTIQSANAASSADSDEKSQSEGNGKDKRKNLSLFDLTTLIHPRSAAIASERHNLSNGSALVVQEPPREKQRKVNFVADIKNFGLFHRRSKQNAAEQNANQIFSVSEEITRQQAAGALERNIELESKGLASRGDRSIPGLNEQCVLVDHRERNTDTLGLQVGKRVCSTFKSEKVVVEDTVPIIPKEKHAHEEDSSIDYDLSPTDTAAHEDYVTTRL
Sequence of Short transient receptor potential channel 6 (Mus musculus) (Q61143 whole entry, looked up): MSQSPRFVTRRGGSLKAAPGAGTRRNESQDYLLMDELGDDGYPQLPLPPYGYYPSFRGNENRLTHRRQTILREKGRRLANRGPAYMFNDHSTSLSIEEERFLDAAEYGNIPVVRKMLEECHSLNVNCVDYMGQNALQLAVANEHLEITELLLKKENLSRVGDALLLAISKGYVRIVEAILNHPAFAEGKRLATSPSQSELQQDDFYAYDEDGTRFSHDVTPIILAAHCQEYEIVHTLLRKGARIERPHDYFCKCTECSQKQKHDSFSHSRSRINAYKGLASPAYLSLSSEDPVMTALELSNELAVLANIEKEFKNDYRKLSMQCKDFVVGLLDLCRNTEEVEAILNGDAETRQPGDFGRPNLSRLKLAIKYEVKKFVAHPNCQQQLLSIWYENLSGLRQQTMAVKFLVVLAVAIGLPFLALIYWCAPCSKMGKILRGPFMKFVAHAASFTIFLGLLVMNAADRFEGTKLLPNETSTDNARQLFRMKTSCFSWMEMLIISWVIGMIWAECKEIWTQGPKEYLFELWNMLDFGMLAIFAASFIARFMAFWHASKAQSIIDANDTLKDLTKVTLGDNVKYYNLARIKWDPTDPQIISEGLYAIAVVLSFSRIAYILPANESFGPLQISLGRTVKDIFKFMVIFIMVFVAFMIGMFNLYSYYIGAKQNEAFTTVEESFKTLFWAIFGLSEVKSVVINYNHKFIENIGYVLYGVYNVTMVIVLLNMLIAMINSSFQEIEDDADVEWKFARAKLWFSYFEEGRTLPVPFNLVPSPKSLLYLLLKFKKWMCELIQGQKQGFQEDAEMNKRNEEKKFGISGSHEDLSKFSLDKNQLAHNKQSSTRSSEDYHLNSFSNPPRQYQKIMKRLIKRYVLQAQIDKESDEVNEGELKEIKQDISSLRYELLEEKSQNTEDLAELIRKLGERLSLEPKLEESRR

For `O=C(NCc1ccccc1)C1=C[C@H](c2ccccc2)C[C@H](OCc2ccc(CO)cc2)O1`, the activation in test [1] is 300% (active); in test [10], 27% (active); in test [12] it was 178% (active). Besides, the outcome in test [2], in test [3], in [4], in test [5], in test [6] and in test [7] was inactive. For the same molecule, the outcome in [8], in test [9], in [11], in test [13], in [14] and in test [15] was inactive. Also, in test [16], the result was inactive.

As to `O=C(CC1C(=O)NCCN1Cc1cccc(Oc2ccccc2)c1)NCCc1ccccn1` (stereo not given), the activation in test [1] is 99% (active); in [12], 42.3% (active). In addition, the outcome in test [2], in test [3], in test [4], in [5], in [6] and in test [7] was inactive. Moreover, the result in [8], in [9], in [10], in test [11], in test [13] and in test [14] was inactive. Besides, the outcome in test [15] and in test [16] was inactive.

`CCN1CCN(c2ncnc3sc(C)c(-c4ccccc4)c23)CC1`: the activation in test [1] was 107% (active). In addition, the outcome in [2], in test [3], in test [4], in [5], in test [6] and in test [7] was inactive. Also, the outcome in [8], in [9], in test [10], in test [11], in [12] and in test [13] was inactive. For the same molecule, the result in [14], in test [15] and in test [16] was inactive.

With `CCN(CC)CCCNC(=O)c1cc2c(-c3ccc(Cl)cc3)nn(C)c2s1`, the result in test [1], in test [2], in test [4], in [5], in test [6] and in test [7] was inactive. Besides, the result in [8], in [9], in [10], in test [11], in test [13] and in test [15] was inactive. Moreover, the outcome in test [16] was inactive. The results for the potentiation in [3] and in test [14] were 13% (active) and 31.3% (active), respectively. Besides, in test [12], the activation is 12.6% (active).

As for `COc1cc(OC)cc(C(=O)NC(=S)NNC(=O)Cc2cccs2)c1`, the values for the activation in test [1], in test [12] and in test [15] were 101% (active), 58.2% (active) and 20.6% (active), respectively. Also, the result in [2], in [3], in test [4], in test [5], in test [6] and in test [7] was inactive. The outcome in test [8], in [9], in [10], in test [11], in test [13] and in test [14] was inactive. In addition, in [16], the result was inactive.

On to `CN(CCc1ccccn1)C1CC(=O)N(c2ccc(Cl)cc2)C1=O` (stereo not given), for which the activation is 195% (active) in test [1], 70% (active) in test [2] and 102% (active) in test [12]. In addition, the result in [3], in test [4], in test [5], in test [6], in [7] and in [8] was inactive. The molecule was classed as inactive in test [9], in test [10], in test [11], in test [13], in test [14] and in test [15]. Moreover, the result in test [16] was inactive.

Consider `Cc1cc(OCCn2ccnc2)cc(C)c1Cl`, for which the activation is 146% (active) in test [1], 42% (active) in test [10] and 34.8% (active) in test [12]. In addition, the outcome in [2], in [3], in test [4], in test [5], in [6] and in [7] was inactive. The outcome in [8], in test [9], in test [11], in [13], in [14] and in test [15] was inactive. The outcome in test [16] was inactive.

As to `Cc1ccc(CNC(=O)C2CCCN(Cc3cnn(-c4ccccc4)c3-n3cccc3)C2)cc1` (stereo not given), the activation in [1] is 81% (active); in [10] it was 46% (active). Besides, the result in test [2], in test [3], in test [4], in [5], in test [6] and in test [7] was inactive. The outcome in test [8], in test [9], in test [11], in test [12], in test [13] and in [14] was inactive. In addition, the outcome in [15] and in test [16] was inactive.

Turning to `O=C(NC1CCCN(Cc2ccc(Cl)cc2)C1)C1CCC1` (stereo not given), the activation in test [1] was 120% (active); in test [2], 58% (active); in test [10], 47.5% (active); in test [12], 39.7% (active). Also, the result in test [3], in [4], in test [5], in [6], in test [7] and in test [8] was inactive. Also, the molecule was called inactive in test [9], in test [11], in test [13], in test [14], in test [15] and in test [16].

Regarding `COc1ccc(N2CCN(Cc3nc4ccccc4n3C)CC2)cc1`, the activation in test [1] is 154% (active). Further, the result in [2], in test [3], in test [4], in test [5], in [6] and in [7] was inactive. The result in test [8], in test [9], in test [10], in test [11], in test [12] and in test [13] was inactive. For the same molecule, the outcome in test [14], in [15] and in [16] was inactive.

Turning to `CSc1ccc(C(=O)NCC(c2ccco2)N(C)C)cc1[N+](=O)[O-]` (stereo not given), the activation in [1] is 341% (active); in test [2], 228% (active); in test [12], 45.6% (active). For the same molecule, the outcome in [3], in test [4], in test [5], in test [6], in test [7] and in [8] was inactive. In addition, the molecule was classed as inactive in test [9], in test [10], in test [11], in [13], in [14] and in test [15]. Moreover, in test [16], the result was inactive.

On to `OCC1(CCc2ccccc2)CCN(Cc2cccn2-c2cccnc2)CC1`, for which the activation was 56% (active) in test [1] and 55% (active) in test [10]. The result in test [2], in [3], in test [4], in test [5], in test [6] and in [7] was inactive. The result in test [8], in [9], in test [11], in test [12], in test [13] and in test [14] was inactive. Further, the result in [15] and in test [16] was inactive.

As to `Cc1cccc(C(=O)NC(=S)NNC(=O)Cc2ccccc2)c1`, the activation is 238% (active) in [1], 32.5% (active) in [10], 133% (active) in test [12] and 44.1% (active) in test [15]. For the same molecule, the result in test [2], in test [3], in [4], in [5], in test [6] and in [7] was inactive. Also, the result in [8], in test [9], in [11], in test [13], in test [14] and in test [16] was inactive.

For the molecule `CCn1c(=O)c(C(=O)NNC(=O)c2ccccc2F)c(O)c2ccccc21`, the results for the activation in [1], in [12] and in [15] were 126% (active), 111% (active) and 34% (active), respectively. For the same molecule, the outcome in test [2], in test [3], in [4], in [5], in [6] and in test [7] was inactive. For the same molecule, the result in [8], in test [9], in test [10], in test [11], in test [13] and in [14] was inactive. In test [16], the outcome was inactive.

Consider `CN1CCN(c2ccc(NC(=O)c3ccc(-c4cccc([N+](=O)[O-])c4)o3)cc2)CC1`, for which the activation in [1] is 87% (active). Besides, the result in test [2], in test [3], in test [4], in test [5], in test [6] and in [7] was inactive. Moreover, the result in [8], in [9], in test [10], in test [11], in test [12] and in test [13] was inactive. Further, the outcome in [14], in test [15] and in [16] was inactive.
